Source: PubChem (Sanford-Burnham Center for Chemical Genomics)
This is one part of a sample in which hits are shown more often than they occur.
Artemis endo inh = inhibitors of human Artemis endonuclease activity; recombinant Artemis, quenched FAM hairpin cleavage fluorescence; Q96SD1; inhibition, % at 10 µM; 30,000 compounds, 0.78% hits; AID 686954;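 active = at 10 µM dose, at least 30% inhibition, measured as corrected fluorescence normalized to stimulator and neutral control wells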
Target sequence (Q96SD1 whole entry, looked up): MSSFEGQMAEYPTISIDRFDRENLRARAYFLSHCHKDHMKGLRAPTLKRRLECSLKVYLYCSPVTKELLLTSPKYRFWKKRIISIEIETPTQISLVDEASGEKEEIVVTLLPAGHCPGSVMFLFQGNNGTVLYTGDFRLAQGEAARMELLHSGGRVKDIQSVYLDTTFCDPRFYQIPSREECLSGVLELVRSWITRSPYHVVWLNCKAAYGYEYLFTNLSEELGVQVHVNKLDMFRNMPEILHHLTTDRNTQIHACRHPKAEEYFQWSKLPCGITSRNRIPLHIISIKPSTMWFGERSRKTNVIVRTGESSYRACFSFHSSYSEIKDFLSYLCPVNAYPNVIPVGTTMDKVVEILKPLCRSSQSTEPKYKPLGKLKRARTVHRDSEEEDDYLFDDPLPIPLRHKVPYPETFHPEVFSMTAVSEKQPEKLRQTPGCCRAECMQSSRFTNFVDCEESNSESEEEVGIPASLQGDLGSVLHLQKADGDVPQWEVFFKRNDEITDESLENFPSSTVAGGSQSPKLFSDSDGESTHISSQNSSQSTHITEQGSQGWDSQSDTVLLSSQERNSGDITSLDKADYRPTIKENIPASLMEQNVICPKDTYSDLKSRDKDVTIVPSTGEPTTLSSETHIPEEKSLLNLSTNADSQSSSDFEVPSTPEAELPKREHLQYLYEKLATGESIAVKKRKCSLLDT
Active calls of the source: *.

SMILES	Artemis endo inh
COc1ccc(C)cc1NC(=O)CN(C)S(=O)(=O)c1cccs1	1
CCc1nnc(N2C(=O)c3cccc4cccc(c34)C2=O)s1	7
Cc1[nH]n(-c2ccccc2)c(=O)c1-c1cccc(Cl)c1	7
O=C(Nc1cccc2nsnc12)C1CC(=O)N(c2ccccc2)C1 (stereo not given)	7
Cc1ccccc1OCc1nc2ccccc2c(=O)n1NC(=O)c1ccco1	9
CC(=O)N(C)C1(c2nnnn2CCOC(=O)Nc2cccc3ccccc23)CCCC1	3
Cc1ccc(S(=O)(=O)CCSc2nc(C)cc(C(F)(F)F)c2C#N)cc1	-4
O=C(Cn1cnc2c(cnn2-c2ccc(F)cc2)c1=O)NCC1CCCO1 (stereo not given)	33*
Cc1sc2c(=O)n3c(nc2c1C(=O)NC1CCCCC1)CCCCC3	2
O=C(N/N=C/c1ccc([N+](=O)[O-])o1)c1cc(-c2cccc(Br)c2)nc2ccccc12	39*
COc1cc(C(=O)Nc2ccc(S(=O)(=O)Nc3cc(C)on3)cc2)cc(OC)c1OC	-7
O=C(Nc1nc(-c2ccccc2)c(-c2ccccc2)o1)c1ccc(F)cc1	10
Cc1ccc(Nc2cc(C)nc3nnnn23)cc1	-2
CC1Cc2ccccc2N1C(=O)CSc1nnc2c(n1)[nH]c1ccccc12 (stereo not given)	36*
COCCCn1c(=N)c(C(=O)NC2CCCCC2)cc2c(=O)n3ccccc3nc21	2
COc1ccc(Nc2nc(Nc3ccc(OC)cc3)nc(SC3=NCCS3)n2)cc1	79*
COc1ccc(O)c(/C=N/NC(=O)CSc2nnc(C)n2-c2ccccc2)c1	0
N#Cc1c(NC(=O)CSc2ccccn2)oc(-c2ccccc2)c1-c1ccccc1	9
COc1ccc(-c2ccc(C#N)c(SCC(=O)Nc3sc4c(c3C#N)CCC4)n2)cc1	15
COc1ccc(-n2c(SCC(=O)Nc3sc4c(c3C#N)CCCC4)nnc2-c2ccccc2OC)cc1	14
c1coc(CNc2nc(N3CCCCC3)nc3ccccc23)c1	6
Cc1cc(NS(=O)(=O)c2ccc(NC(NC(=O)C(C(F)(F)F)C(F)(F)F)(C(F)(F)F)C(F)(F)F)cc2)no1	-3
CCc1c(C)nc2cc(-c3ccc(OC)c(OC)c3)nn2c1NCC1CC1	5
N#Cc1c(NCCN)nc(NCc2ccccc2)c2c1CCN(Cc1ccccc1)C2	58*
CCOc1cc2c(C#N)c(N3CCOCC3)nc(N)c2c(N)n1	29
SMILES	Artemis endo inh
O=C(Nc1ccccc1)c1sc2cc(C(F)(F)F)cnc2c1-c1cccs1	5
COc1ccccc1NC(=O)c1[nH]c(C)c(C(C)=O)c1C	-4
Nc1ccc2oc(-c3cccc4ccccc34)nc2c1	-2
O=C(CNS(=O)(=O)c1ccc2ccccc2c1)OCc1nnc(-c2ccccc2)o1	8
CC(=O)N(/N=C1\Sc2ccccc2C1=O)c1ccccc1	31*
COc1cc(CNCCc2c[nH]c3ccccc23)ccc1OCc1ccc(F)cc1	10
Cc1cc(C)c2cc(CN(Cc3ccc4c(c3)OCO4)Cc3nnnn3Cc3ccco3)c(=O)[nH]c2c1	40*
ONC(=Nc1ccccc1)C(=Nc1ccccc1)NO	5
COc1ccc(OC)c(Nc2nc(N)nc(-c3cc4ccccc4o3)n2)c1	1
CC(/C=C(\NC(=O)c1ccccc1)C(=O)N=Nc1c(O)[nH]c2ccc(C)cc12)=C\c1ccccc1	14
CC1CCCCN1C(=O)c1ccc(S(=O)(=O)N2CCCCC2C)cc1 (stereo not given)	-3
O=C(NCCc1c[nH]c2ccccc12)C(F)(F)F	-7
Cc1ccc(C)n1-c1sccc1C(=O)O	33*
COc1ccc2nc(NC(=O)C3CCCN(S(=O)(=O)c4cccs4)C3)sc2c1 (stereo not given)	40*
CSc1nc2ccc(S(=O)(=O)NC3CCCCC3)cc2s1	1
N#C/C=C(/N)N1CCN(c2ccc(Cl)c(Cl)c2)CC1	3
CC(C)Oc1cccc(C(=O)NC(=S)Nc2cccc(C(F)(F)F)c2)c1	0
COc1cc(C)c(Cl)cc1S(=O)(=O)NCC1CCCO1 (stereo not given)	-1
Cc1cc(NC(=O)COC(=O)c2cc(S(=O)(=O)N3CCOCC3)ccc2N2CCCCC2)no1	-3
CCOC(=O)CSc1nnnn1-c1cc(OC)c(Cl)cc1OC	-13
CC(OC(=O)c1ccccc1NCc1ccco1)C(=O)Nc1ncc(Cl)cc1Cl (stereo not given)	2
O=c1c2ccccc2nc(-c2ccco2)n1/N=C/c1ccccc1O	-2
O=C(Cc1cn2ccsc2n1)OCc1ccccc1	-6
CCCCC(c1nnnn1CCOC)N1CCN(c2cccc(OC)c2)CC1 (stereo not given)	-3
CCn1c(SCC(=O)c2ccc(O)c(O)c2)nnc1-c1ccccc1OC	30*
CC1CC(c2ccccc2)n2nc(NC(=O)CCc3ccccc3)nc2N1 (stereo not given)	0
